Screening results deposited in PubChem by National Center for Advancing Translational Sciences (NCATS).
Sampled rows, rich in hits. Any-hit rate of the full collection: about 12%.
Sfp inh = Sfp phosphopantetheinyl transferase inhibition; Q9F4F7; Biochemical Sfp PPTase activity, qHTS; Potency, µM, most hits filed as inhibitors; 310,000 tested, 3.5% active;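 note: the enzyme is Sfp with the accession as filed and its product quenches rhodamine fluorescence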
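Sfp 15 nM + cpd, 15 min RT; start w/ rhodamine-CoA 5 uM, BHQ-2-YbbR 12.5 uM (final); 50 mM Hepes pH 7.6, 10 mM MgCl2, 0.01% NP-40, 0.01% BSA; read 525/598 nm at 0 and 30 min.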
RORgamma inh = inhibitors of mouse ROR gamma transcriptional activity; 310,000 tested, 5.4% active; Drosophila S2 Gal4-RORgamma UAS-luciferase reporter, 20 h; P51450; Potency, µM (doses to about 53.6 µM), usual class: inhibitors; AID 2551; note: nearly all actives have a fitted effect of over 60% in size
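Drosophila S2 cells stably expressing Gal4-DBD/mouse RORγ fusion under metallothionein promoter plus UAS-luciferase; compound 1 h, then 700 uM CuSO4 induction for 20 h at ambient temperature; inhibition read as reduced luminescence.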
VP16 counter = counter-screen for ROR gamma inhibitors: Gal4-VP16 reporter | Potency, µM (titrated, usually from 53.6 µM), hits mostly inhibitors | Drosophila S2 Gal4-VP16 UAS-luciferase, luminescence, 20 h | AID 2546 | 310,000 tested, 3.5% active;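 note: Gal4-VP16 expression switched on by copper sulfate through the metallothionein promoter; nearly all actives have a fitted effect of over 50% in size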
PLK1 PBD block = blocks phosphopeptide binding to human PLK1 polo-box domain | P53350 | Plk1 PBD binding of FITC phosphopeptide, fluorescence polarization | Potency, µM, usual class: inhibitors | 360,000 tested, 2.8% active | AID 720504; note: series mostly up to about 57 µM; nearly all actives have a fitted effect of over 65% in size
Target sequence (P53350 whole entry, looked up, the tested form may be a part): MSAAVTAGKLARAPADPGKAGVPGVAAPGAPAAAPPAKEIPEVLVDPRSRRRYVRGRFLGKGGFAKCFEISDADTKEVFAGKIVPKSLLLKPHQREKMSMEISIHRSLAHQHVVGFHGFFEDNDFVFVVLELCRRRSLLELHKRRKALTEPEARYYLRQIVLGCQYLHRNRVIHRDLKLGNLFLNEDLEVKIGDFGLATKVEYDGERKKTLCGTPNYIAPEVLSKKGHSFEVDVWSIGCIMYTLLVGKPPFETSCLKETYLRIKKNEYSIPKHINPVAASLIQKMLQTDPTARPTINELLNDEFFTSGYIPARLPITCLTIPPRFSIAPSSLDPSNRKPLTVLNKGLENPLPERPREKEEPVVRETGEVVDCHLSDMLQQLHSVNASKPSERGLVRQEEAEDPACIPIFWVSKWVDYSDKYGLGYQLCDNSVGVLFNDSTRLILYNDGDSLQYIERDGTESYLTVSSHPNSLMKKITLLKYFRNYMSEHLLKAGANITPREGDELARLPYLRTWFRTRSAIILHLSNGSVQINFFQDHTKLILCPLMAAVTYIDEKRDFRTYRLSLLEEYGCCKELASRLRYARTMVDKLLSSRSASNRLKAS
ALDH1A1 block = inhibitors of human aldehyde dehydrogenase 1A1. P00352. Purified ALDH1A1, NADH fluorescence, propionaldehyde substrate. Potency, µM (doses to about 75.3 µM), most hits filed as inhibitors. 220,000 tested, 7.3% active. AID 1030; active = well fitted inhibition curve with a large enough effect, not every such curve was filed as active; inconclusive = small, poorly fitted or top-dose-only effect, or another doubt; inactive = no such curve, though single readings can be large or run the other way
Numbers stand for hits; [ ] = dose if it differs, or a comment. Unless noted, calls come from the whole dose curve; as a rule, active = well fitted curve in the direction sought with a large enough effect; inconclusive = small, poorly fitted or top-dose-only effect, or another doubt; inactive = no such curve, though single readings can be large; an effect the other way counts as inactive or inconclusive.

How did CCOc1ccc(CCN2C(=O)C(=O)N([C@@H](CC(C)C)CN3CCC[C@H]3CN3C(=O)C(=O)NC[C@@H]3Cc3ccccc3)C[C@@H]2Cc2ccc(O)cc2)cc1 do in these assays?
PLK1 PBD block: inactive

What do the screens show for `O=C(O)c1cn(-c2ccc(N3CCCC3)c(F)c2)c2c(F)c(F)c(F)cc2c1=O`?
Sfp inh: inactive; RORgamma inh: inactive; VP16 counter: inactive; PLK1 PBD block: inconclusive; ALDH1A1 block: 16µM

How did S=c1[nH]nc(-c2ccncc2)n1Cc1ccccc1 do in these assays?
Sfp inh: inactive; RORgamma inh: 13µM; VP16 counter: inactive; PLK1 PBD block: inactive; ALDH1A1 block: inactive

Results for Cc1nc2ccccc2c2oc(C(=O)N3CCc4ccccc4C3)cc12 ?
Sfp inh: inactive; RORgamma inh: inactive; VP16 counter: inactive; PLK1 PBD block: inactive; ALDH1A1 block: 25µM

How did COc1ccc(NC(=O)Nc2ccc3c(c2)OCO3)c(C)c1 do in these assays?
Sfp inh: inactive; RORgamma inh: inactive; VP16 counter: inactive; PLK1 PBD block: inactive

How did Cc1c(-c2ccc(Br)cc2)nc2ccccn12 do in these assays?
Sfp inh: inactive; RORgamma inh: 10µM; VP16 counter: inconclusive; PLK1 PBD block: inactive; ALDH1A1 block: inactive

What do the screens show for `CCOc1ccc(NC(=S)N2CCN(S(C)(=O)=O)CC2)cc1`?
Sfp inh: inactive; RORgamma inh: inactive; VP16 counter: inactive; PLK1 PBD block: inactive

What do the screens show for `COc1cc(C(=O)Nc2ccc(Cl)c([N+](=O)[O-])c2)cc(OC)c1OC`?
Sfp inh: inactive; RORgamma inh: inactive; VP16 counter: inactive; PLK1 PBD block: inactive; ALDH1A1 block: inactive

What do the screens show for `Cc1ccc(S(=O)(=O)N/N=C\c2ccc(C)o2)cc1`?
Sfp inh: inactive; RORgamma inh: inactive; VP16 counter: inactive; PLK1 PBD block: inactive; ALDH1A1 block: inactive

How did O=[N+]([O-])c1c(NCCCO)cc(Sc2nc3ccccc3s2)c2nonc12 do in these assays?
Sfp inh: inactive; RORgamma inh: inactive; VP16 counter: inactive; PLK1 PBD block: 0.947µM; ALDH1A1 block: 15.8µM

What do the screens show for `Cn1ccc(-c2ccccc2)n1`?
Sfp inh: inactive; RORgamma inh: inactive; VP16 counter: inactive; PLK1 PBD block: inactive; ALDH1A1 block: inactive

Results for O=C(Nc1nnc(C2CC2)s1)C1Cc2ccccc2CN1C(=O)c1ccco1 (centres undefined) ?
Sfp inh: 39.8µM; RORgamma inh: inactive; VP16 counter: inconclusive; PLK1 PBD block: 26.7µM; ALDH1A1 block: inconclusive

What do the screens show for `COc1ccc(OC)c(N(CC(=O)NCc2ccccc2)S(=O)(=O)c2ccc(OC)c(OC)c2)c1`?
Sfp inh: 50µM; RORgamma inh: inactive; VP16 counter: inactive; PLK1 PBD block: inactive

Results for CCCn1nc(C(=O)Nc2nnc(CC)s2)c2ccccc2c1=O ?
Sfp inh: inactive; RORgamma inh: inactive; VP16 counter: inactive[10 µM]; PLK1 PBD block: inactive; ALDH1A1 block: inactive

How did CC(=O)OC[C@@H]1CN(Cc2ccccc2)C[C@H](n2cnc3c(N4CCN(c5ccccc5)CC4)ncnc32)O1 do in these assays?
PLK1 PBD block: inactive

Results for CCC(=O)NCc1cc(-c2nn(C)c(=O)c3ccccc23)ccc1C ?
Sfp inh: inactive; RORgamma inh: inactive; VP16 counter: inactive; PLK1 PBD block: inactive; ALDH1A1 block: inactive

Results for Cc1ccc(S(=O)(=O)Nc2ccc(C(N)=O)cc2)cc1[N+](=O)[O-] ?
Sfp inh: inactive; RORgamma inh: inactive; VP16 counter: inactive; PLK1 PBD block: 15µM; ALDH1A1 block: inconclusive

How did O=C(Nc1ccccc1N1CCN(C(=O)c2ccccc2)CC1)c1cc(Br)ccc1Cl do in these assays?
Sfp inh: inactive; RORgamma inh: inactive; VP16 counter: inactive; PLK1 PBD block: inactive; ALDH1A1 block: inactive

Results for COc1ccc(OC)c(C(=O)c2c(C)oc3cc([N+](=O)[O-])c(O)c([N+](=O)[O-])c23)c1 ?
Sfp inh: 56µM; RORgamma inh: inactive; VP16 counter: inactive; PLK1 PBD block: inactive; ALDH1A1 block: inactive

What do the screens show for `O=C(N/N=C/c1ccc([N+](=O)[O-])o1)c1cc(-c2ccc(-c3ccccc3)cc2)nc2ccccc12`?
Sfp inh: inactive; RORgamma inh: 0.71µM; VP16 counter: 1.1µM; PLK1 PBD block: inactive; ALDH1A1 block: inactive

Results for COC(=O)C1CCN(C(=O)CC(NC(=O)C(F)(F)F)c2cccs2)CC1 (centres undefined) ?
Sfp inh: inactive; RORgamma inh: inactive; VP16 counter: inactive; PLK1 PBD block: inactive

What do the screens show for `O=C(NCCc1cccc(Cl)c1)c1ccc(OC2CCN(Cc3ccccn3)CC2)cc1`?
Sfp inh: inactive; RORgamma inh: 18µM; VP16 counter: inactive; PLK1 PBD block: inactive

Results for COc1ccc(Br)cc1/C=C/C(=O)NC(=S)Nc1ccc(CN2CCOCC2)cc1 ?
Sfp inh: inactive; RORgamma inh: 1.8µM; VP16 counter: 4.5µM; PLK1 PBD block: inactive

How did Cc1cc(Cl)ccc1NC(=S)NCCC(c1ccccc1)c1ccccc1 do in these assays?
Sfp inh: inactive; RORgamma inh: 7.08µM; VP16 counter: 6.31µM; PLK1 PBD block: inactive; ALDH1A1 block: inactive

Results for NS(=O)(=O)c1ccc(NC(=S)NCc2cccs2)cc1 ?
Sfp inh: 20µM; RORgamma inh: inactive; VP16 counter: inactive; PLK1 PBD block: 24µM; ALDH1A1 block: inconclusive

How did C[C@H]1CC[C@H]2C(=O)N3[C@H](c4ccc(Br)cc4)[C@@H](C)CC[C@H]3C(=O)N2[C@@H]1c1ccc(Br)cc1 do in these assays?
Sfp inh: inactive; RORgamma inh: inactive[10 µM]; VP16 counter: inactive[10 µM]; ALDH1A1 block: inactive[13.5 µM]

How did O=C1CCC/C1=c1\s/c(=C/c2cccnc2)c(=O)n1-c1ccccc1 do in these assays?
PLK1 PBD block: inactive

What do the screens show for `COC(=O)c1ccccc1NC(=O)c1cccs1`?
Sfp inh: inactive; RORgamma inh: inactive; VP16 counter: inactive; PLK1 PBD block: inactive; ALDH1A1 block: inactive

What do the screens show for `O=C(NCCN1CCCC(O)C1)c1cc(COc2cccc(C(F)(F)F)c2)on1` (centres undefined)?
PLK1 PBD block: inactive

What do the screens show for `CC(C)C[C@H](NC(=O)c1nc[nH]c1C(=O)NCC(=O)OCc1ccccc1)C(=O)OC(C)(C)C`?
Sfp inh: inactive; RORgamma inh: 13µM; VP16 counter: inconclusive; PLK1 PBD block: inactive
